Data from the supplement of paper PMC8728848.
This is one part of a sample in which the strongest signals are shown more often than they occur.

What was measured:
Assay in all cases: glycan array binding signal (z-score within array); higher = stronger binding
Settings in all cases: glycan notation: IUPAC condensed, linker removed
[1] = target: Fuc(a1-2)Gal(b1-3)GalNAc(a1-3)[Fuc(a1-2)]Gal(b1-4)Glc
How it was run: (§1)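 The binding signal is a Z-score computed within each array and averaged over linkers. Arrays of the same protein sequence at different concentrations or buffers were also averaged together. Data originate from 3228 arrays in the Consortium for Functional Glycomics database, kept only where the protein sequence was available.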

[2] = target: Fuc(a1-2)Gal(b1-3)GlcNAc(b1-3)GalNAc
How it was run: as §1

[3] = target: Fuc(a1-2)Gal(b1-4)GlcNAc(b1-2)Man(a1-3)[Fuc(a1-2)Gal(b1-4)GlcNAc(b1-2)Man(a1-6)]Man(b1-4)GlcNAc(b1-4)[Fuc(a1-6)]GlcNAc
How it was run: as §1

[4] = target: Fuc(a1-2)Gal(b1-4)GlcNAc6S
How it was run: as §1

[5] = target: Fuc(a1-2)[Gal(a1-3)]Gal(b1-3)GalNAc(b1-3)Gal(a1-4)Gal(b1-4)Glc
How it was run: as §1

[6] = target: Fuc(a1-2)[Gal(a1-3)]Gal(b1-3)GlcNAc(b1-6)GalNAc
How it was run: as §1

[7] = target: Fuc(a1-2)[Gal(a1-3)]Gal(b1-4)GlcNAc(b1-2)Man(a1-3)[Fuc(a1-2)[Gal(a1-3)]Gal(b1-4)GlcNAc(b1-2)Man(a1-6)]Man(b1-4)GlcNAc(b1-4)GlcNAc
How it was run: as §1

[8] = target: Fuc(a1-2)[Gal(a1-3)]Gal(b1-4)GlcNAc(b1-6)GalNAc
How it was run: as §1

[9] = target: Fuc(a1-2)[GalNAc(a1-3)]Gal(b1-3)GlcNAc
How it was run: as §1

[10] = target: Fuc(a1-2)[GalNAc(a1-3)]Gal(b1-4)GlcNAc(b1-2)Man(a1-3)[Fuc(a1-2)[GalNAc(a1-3)]Gal(b1-4)GlcNAc(b1-2)Man(a1-6)]Man(b1-4)GlcNAc(b1-4)GlcNAc
How it was run: as §1

[11] = target: Fuc(a1-2)[GalNAc(a1-3)]Gal(b1-4)[Fuc(a1-3)]GlcNAc(b1-3)GalNAc
How it was run: as §1

Fuc(a1-3)GlcNAc = target: Fuc(a1-3)GlcNAc
How it was run: as §1

[12] = target: Fuc(a1-3)[Gal(b1-4)]GlcNAc(b1-4)Gal(b1-4)[Fuc(a1-3)]GlcNAc
How it was run: as §1

[13] = target: Fuc(a1-3)[Gal(b1-4)]GlcNAc(b1-6)[Gal(b1-3)GlcNAc(b1-3)]Gal(b1-4)Glc
How it was run: as §1

Gal(a1-4)Gal(b1-4)GlcNAc = target: Gal(a1-4)Gal(b1-4)GlcNAc
How it was run: as §1

[14] = target: Gal(b1-3)Gal(b1-4)GlcNAc(b1-2)Man(a1-3)[Gal(b1-3)Gal(b1-4)GlcNAc(b1-2)Man(a1-6)]Man(b1-4)GlcNAc(b1-4)GlcNAc
How it was run: as §1

[15] = target: Gal(b1-3)GlcNAc(b1-3)Gal(b1-4)GlcNAc(b1-2)Man(a1-3)[Gal(b1-3)GlcNAc(b1-3)Gal(b1-4)GlcNAc(b1-2)Man(a1-6)]Man(b1-4)GlcNAc(b1-4)GlcNAc
How it was run: as §1

[16] = target: Gal(b1-3)[Fuc(a1-4)]GlcNAc(b1-6)GalNAc
How it was run: as §1

[17] = target: Gal(b1-3)[Neu5Ac(a2-6)]GalNAc
How it was run: as §1

[18] = target: Gal(b1-4)GlcNAc(b1-2)Man(a1-3)[Gal(b1-4)GlcNAc(b1-2)Man(a1-6)]Man(b1-4)GlcNAc(b1-4)GlcNAc
How it was run: as §1

[19] = target: Gal(b1-4)GlcNAc(b1-2)Man(a1-3)[Gal(b1-4)GlcNAc(b1-2)Man(a1-6)][Gal(b1-4)GlcNAc(b1-4)]Man(b1-4)GlcNAc(b1-4)[Fuc(a1-6)]GlcNAc
How it was run: as §1

[20] = target: Gal(b1-4)GlcNAc(b1-2)Man(a1-6)[Man(a1-3)]Man(b1-4)GlcNAc(b1-4)GlcNAc
How it was run: as §1

[21] = target: Gal(b1-4)GlcNAc(b1-2)[Gal(b1-4)GlcNAc(b1-4)]Man(a1-3)[Gal(b1-4)GlcNAc(b1-2)[Gal(b1-4)GlcNAc(b1-6)]Man(a1-6)]Man(b1-4)GlcNAc(b1-4)GlcNAc
How it was run: as §1

[22] = target: Gal(b1-4)GlcNAc(b1-2)[Gal(b1-4)GlcNAc(b1-6)]Man(a1-6)[GlcNAc(b1-4)][Gal(b1-4)GlcNAc(b1-2)Man(a1-3)]Man(b1-4)GlcNAc(b1-4)GlcNAc
How it was run: as §1

[23] = target: Gal(b1-4)GlcNAc(b1-3)Gal(b1-4)GlcNAc(b1-3)Gal(b1-4)GlcNAc(b1-3)Gal(b1-4)GlcNAc(b1-2)[Gal(b1-4)GlcNAc(b1-3)Gal(b1-4)GlcNAc(b1-3)Gal(b1-4)GlcNAc(b1-3)Gal(b1-4)GlcNAc(b1-6)]Man(a1-6)[Gal(b1-4)GlcNAc(b1-3)Gal(b1-4)GlcNAc(b1-3)Gal(b1-4)GlcNAc(b1-3)Gal(b1-4)GlcNAc(b1-2)Man(a1-3)]Man(b1-4)GlcNAc(b1-4)[Fuc(a1-6)]GlcNAc
How it was run: as §1

[24] = target: Gal(b1-4)GlcNAc(b1-3)Gal(b1-4)GlcNAc(b1-3)Gal(b1-4)GlcNAc(b1-3)Gal(b1-4)GlcNAc(b1-3)Gal(b1-4)GlcNAc(b1-2)Man(a1-3)[Gal(b1-4)GlcNAc(b1-3)Gal(b1-4)GlcNAc(b1-3)Gal(b1-4)GlcNAc(b1-3)Gal(b1-4)GlcNAc(b1-3)Gal(b1-4)GlcNAc(b1-2)Man(a1-6)]Man(b1-4)GlcNAc(b1-4)GlcNAc
How it was run: as §1

[25] = target: Gal(b1-4)GlcNAc(b1-3)Gal(b1-4)GlcNAc(b1-3)Gal(b1-4)GlcNAc(b1-3)Gal(b1-4)GlcNAc(b1-3)Gal(b1-4)GlcNAc(b1-2)Man(a1-3)[Gal(b1-4)GlcNAc(b1-3)Gal(b1-4)GlcNAc(b1-3)Gal(b1-4)GlcNAc(b1-3)Gal(b1-4)GlcNAc(b1-3)Gal(b1-4)GlcNAc(b1-2)Man(a1-6)]Man(b1-4)GlcNAc(b1-4)[Fuc(a1-6)]GlcNAc
How it was run: as §1

B1: Gal 9 (Homo sapiens), O00182 (protein)
chain: MAFSGSQAPYLSPAVPFSGTIQGGLQDGLQITVNGTVLSSSGTRFAVNFQTGFSGNDIAFHFNPRFEDGGYVVCNTRQNGSWGPEERKTHMPFQKGMPFDLCFLVQSSDFKVMVNGILFVQYFHRVPFHRVDTISVNGSVQLSYISFQNPRTVPVQPAFSTVPFSQPVCFPPRPRGRRQKPPGVWPANPAPITQTVIHTVQSAPGQMFSTPAIPPMMYPHPAYPMPFITTILGGLYPSKSILLSGTVLPSAQRFHINLCSGNHIAFHLNPRFDENAVVRNTQIDNSWGSEERSLPRKMPFVRGQSFSVWILCEAHCLKVAVDGQHLFEYYHRLRNLPTINRLEVGGDIQLTHVQT
glycan array binding signal (z-score) [1]: -0.317
glycan array binding signal (z-score) [2]: -0.3
glycan array binding signal (z-score) [3]: -0.322
glycan array binding signal (z-score) [4]: 0.06
glycan array binding signal (z-score) [5]: -0.307
glycan array binding signal (z-score) [6]: -0.233
glycan array binding signal (z-score) [7]: 0.9
glycan array binding signal (z-score) [8]: -0.307
glycan array binding signal (z-score) [9]: 0.055
glycan array binding signal (z-score) [10]: 4.39
glycan array binding signal (z-score) [11]: -0.288
glycan array binding signal (z-score) (Fuc(a1-3)GlcNAc): -0.32
glycan array binding signal (z-score) [12]: -0.303
glycan array binding signal (z-score) [13]: -0.236
glycan array binding signal (z-score) (Gal(a1-4)Gal(b1-4)GlcNAc): -0.299
glycan array binding signal (z-score) [14]: 6
glycan array binding signal (z-score) [15]: 4.53
glycan array binding signal (z-score) [16]: -0.282
glycan array binding signal (z-score) [17]: -0.315
glycan array binding signal (z-score) [18]: 2.94
glycan array binding signal (z-score) [19]: -0.269
glycan array binding signal (z-score) [20]: 0.09
glycan array binding signal (z-score) [21]: 4.71
glycan array binding signal (z-score) [22]: 3.87
glycan array binding signal (z-score) [23]: 9.56
glycan array binding signal (z-score) [24]: 4.95
glycan array binding signal (z-score) [25]: 4.2
